The values below come from PubChem BioAssay.

A short description of assay [1]: nonspecific flux increase, KCNQ1-free cells – parental CHO cells, counter-screen for KCNQ1 potentiator project (AID 493006).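 For activation: fluorescence ratio of max minus min over baseline after K+ and Tl+ depolarization.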 The conditions noted are these: parental CHO-K1 cells, FluxOR thallium flux, at 10 µM; hits give high values. On the technique in general: Counterscreens check selectivity or assay interference.
Assay [2] addresses Potassium voltage-gated channel subfamily KQT member 1 (Homo sapiens) (UniProt P51787). Nature of the assay: enhancement of KCNQ1 channel thallium flux – FluxOR thallium flux, CHO cells, duplicates, confirmation (AID 493007;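 active = potentiation averaged over duplicate wells exceeding buffer-only control mean by more than 3 SD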;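 for outcome: cells depolarized by a potassium plus thallium sulfate stimulus after compound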;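 for potentiation: 0% = buffer-only wells and 100% = R-L3 activator control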). The conditions noted are these: KCNQ1 cell line, FluxOR thallium flux fluorescence, at 10 µM; hits give high values, % of reference activator effect, buffer zero.

The target of assay [3] is Potassium voltage-gated channel subfamily KQT member 2 (Rattus norvegicus) (UniProt O88943). Nature of the assay: KCNQ2 thallium flux enhancement – KCNQ2-CHO-K1 cells, selectivity assay for KCNQ1 potentiator project (AID 493009;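 active = mean duplicate potentiation above the buffer control mean plus 5 SD of buffer wells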;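 note: assay conditions were tuned for KCNQ1 rather than KCNQ2 modulators; signal is max minus min fluorescence divided by baseline after thallium stimulus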). Conditions: FluxOR thallium flux fluorescence, at 10 µM; hits give high values, scaled: buffer 0, activator control 100.
Potassium voltage-gated channel subfamily KQT member 2 (Rattus norvegicus), sequence (O88943 whole entry, looked up): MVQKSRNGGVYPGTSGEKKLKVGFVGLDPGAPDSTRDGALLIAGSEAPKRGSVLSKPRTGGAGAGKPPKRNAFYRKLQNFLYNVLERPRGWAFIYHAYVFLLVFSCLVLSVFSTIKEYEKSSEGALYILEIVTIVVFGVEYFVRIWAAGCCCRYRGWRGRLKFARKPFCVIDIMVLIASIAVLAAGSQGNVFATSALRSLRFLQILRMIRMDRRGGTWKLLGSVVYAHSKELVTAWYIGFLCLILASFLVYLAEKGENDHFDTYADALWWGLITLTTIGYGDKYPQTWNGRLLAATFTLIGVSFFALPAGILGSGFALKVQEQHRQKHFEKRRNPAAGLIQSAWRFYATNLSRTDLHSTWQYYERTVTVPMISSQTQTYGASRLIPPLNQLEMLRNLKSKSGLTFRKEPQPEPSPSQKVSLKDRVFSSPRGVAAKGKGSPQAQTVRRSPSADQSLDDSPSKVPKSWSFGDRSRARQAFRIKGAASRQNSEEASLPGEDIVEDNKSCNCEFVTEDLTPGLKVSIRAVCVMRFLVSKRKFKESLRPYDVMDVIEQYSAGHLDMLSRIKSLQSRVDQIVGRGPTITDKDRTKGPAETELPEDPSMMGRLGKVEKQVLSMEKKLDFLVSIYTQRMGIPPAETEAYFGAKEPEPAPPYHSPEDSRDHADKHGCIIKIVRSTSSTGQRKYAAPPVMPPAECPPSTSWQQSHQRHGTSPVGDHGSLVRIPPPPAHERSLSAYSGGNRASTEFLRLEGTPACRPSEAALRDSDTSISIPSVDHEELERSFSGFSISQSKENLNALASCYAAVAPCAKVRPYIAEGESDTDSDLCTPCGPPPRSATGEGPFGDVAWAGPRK
For assay [4], the target named is Potassium voltage-gated channel subfamily KQT member 1 (Homo sapiens) (UniProt P51787). Nature of the assay: KCNQ1 activators by electrophysiology – IonWorks patch clamp, KCNQ1-CHO cells, orthogonal assay for KCNQ1 potentiator project, confirmation (AID 493184;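 active = current rise at least 3 SD above the untreated control mean in each of two repeat wells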). The conditions noted are these: automated patch clamp current, at 10 µM; hits give high values. (In general: The patch-clamp technique gives a direct electrical read-out from membranes.)
Potassium voltage-gated channel subfamily KQT member 1 (Homo sapiens), sequence (P51787 whole entry, looked up): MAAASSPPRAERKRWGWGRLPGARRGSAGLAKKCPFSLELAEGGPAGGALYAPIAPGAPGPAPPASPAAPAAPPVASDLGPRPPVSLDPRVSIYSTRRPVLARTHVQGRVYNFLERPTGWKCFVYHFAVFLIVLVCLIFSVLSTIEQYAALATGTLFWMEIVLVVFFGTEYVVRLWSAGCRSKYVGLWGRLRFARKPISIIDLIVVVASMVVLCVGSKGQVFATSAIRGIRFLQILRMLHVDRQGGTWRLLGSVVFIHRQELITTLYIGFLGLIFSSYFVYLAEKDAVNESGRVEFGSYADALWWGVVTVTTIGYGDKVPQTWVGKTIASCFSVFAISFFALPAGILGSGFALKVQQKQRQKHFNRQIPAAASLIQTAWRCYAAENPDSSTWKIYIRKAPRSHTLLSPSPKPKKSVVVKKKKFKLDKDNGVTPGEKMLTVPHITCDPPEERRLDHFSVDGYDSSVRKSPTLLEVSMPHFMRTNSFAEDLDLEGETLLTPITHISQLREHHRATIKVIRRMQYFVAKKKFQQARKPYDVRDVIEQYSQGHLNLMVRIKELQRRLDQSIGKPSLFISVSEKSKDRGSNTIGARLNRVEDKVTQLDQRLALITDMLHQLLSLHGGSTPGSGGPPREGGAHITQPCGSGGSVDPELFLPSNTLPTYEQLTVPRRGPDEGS

A number with no mark means an inactive call. The source made the active and inactive calls.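 Rule for the calls, unless noted: active = duplicate-averaged activation above buffer control mean plus 5 SD of those controls; inactive = the rest.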

Consider `CCC1CCCCN1C(=S)NC(=O)c1cccc([N+](=O)[O-])c1` (configuration not stated), for which the activation in assay [1] is 232% (active). Moreover, the potentiation in assay [2] is 57% (active); in assay [3] it was 284% (active). In assay [4], the result was inactive.

Turning to `Cc1ccc(C(=O)O/N=C(\N)Cc2cccs2)c(Cl)c1`, the result in assay [1], in assay [2], in assay [3] and in assay [4] was inactive.

As to `Cc1cccc(OCC(=O)O/N=C(\N)c2ccc(Cl)cc2)c1`, the outcome in assay [1], in assay [2], in assay [3] and in assay [4] was inactive.

For `CCN(C(=O)c1cc2cc3ccc(C)cc3nc2o1)c1ccc(OC)cc1`, the result in assay [1], in assay [2], in assay [3] and in assay [4] was inactive.

For the molecule `Cc1[nH]n(-c2cccc3ccccc23)c(=O)c1/C=N/c1sc2c(c1C#N)CCC2`, the activation in assay [1] was 204% (active). Also, the figures for the potentiation in assay [2] and in assay [3] were 122% (active) and 288% (active), respectively. Further, in assay [4], the outcome was inactive.

Consider `O=C(c1cccc(-c2ccccc2F)c1)N1CC[C@@H](N2CCC(O)CC2)[C@H](O)C1`, for which the result in assay [1], in assay [2], in assay [3] and in assay [4] was inactive.

Regarding `COc1cccc(/C=N/n2c(-c3cccs3)n[nH]c2=S)c1`, in assay [1], the activation was 286% (active). For the same molecule, the potentiation in assay [2] was 160% (active); in assay [3], 265% (active). Besides, the outcome in assay [4] was inactive.

For `CCOC(=O)c1c(C)[nH]c(=S)c(C#N)c1-c1ccc(Cl)cc1`, the activation in assay [1] is 150% (active). In addition, the figures for the potentiation in assay [2] and in assay [3] were 34.5% (active) and 170% (active), respectively. In addition, the result in assay [4] was inactive.

As for `O=C(CSc1nnnn1-c1ccc(F)cc1)Nc1ccc(N2CCOCC2)c(Cl)c1`, the result in assay [1], in assay [2], in assay [3] and in assay [4] was inactive.

For `Cc1ccc(C(=O)Nc2nnn(C)n2)cc1`, the result in assay [1], in assay [2], in assay [3] and in assay [4] was inactive.

As for `COC(=O)C1SCC2C(=O)N(Cc3ccc(F)cc3)CC(=O)N21` (configuration not stated), the outcome in assay [1] and in assay [4] was inactive. The potentiation in assay [2] is 46.5% (active); in assay [3] it was 178% (active).

As to `CCCCCn1c(=O)c2ccccc2n2c(=S)[nH]nc12`, the activation in assay [1] was 152% (active). The potentiation was 39% (active) in assay [2] and 158% (active) in assay [3]. Also, the outcome in assay [4] was inactive.

As for `COc1ccc(C)cc1NC(=O)C1C2C=CC(C2)C1C(=O)O` (configuration not stated), the outcome in assay [1], in assay [2], in assay [3] and in assay [4] was inactive.

Regarding `COc1ccc(/C=C2\SC(=O)NC2=S)cc1OC`, the activation in assay [1] is 154% (active). Moreover, the potentiation in assay [2] is 34% (active); in assay [3] it was 191% (active). Further, the outcome in assay [4] was inactive.

For `Cc1ccc2nc(C)cc(N/N=C/c3cccnc3)c2c1`, the result in assay [1], in assay [2], in assay [3] and in assay [4] was inactive.

Regarding `CC(/C=C1\SC(=S)N(c2ccc(C(=O)O)cc2)C1=O)=C\c1ccccc1`, the outcome in assay [1], in assay [2], in assay [3] and in assay [4] was inactive.

With `O=C(Cc1cccs1)N=Nc1c(O)[nH]c2ccc(Br)cc12`, the result in assay [1], in assay [2], in assay [3] and in assay [4] was inactive.

For `COc1ccc(OC)c(S(=O)(=O)Nc2ccc3c(c2)N(C(C)=O)CCC3)c1`, the outcome in assay [1], in assay [2], in assay [3] and in assay [4] was inactive.

With `O=C(Nc1nc2c(Br)cc(Br)cc2c(=O)s1)C1CCC1`, in assay [1], the activation was 192% (active). The potentiation in assay [2] was 29% (active); in assay [3] it was 176% (active). Further, the result in assay [4] was inactive.

In the case of `N=C1S/C(=C\c2ccco2)C(=O)N1c1nccs1`, the activation in assay [1] is 138% (active). The outcome in assay [2] and in assay [4] was inactive. Also, the potentiation in assay [3] was 186% (active).

For `O=C(O)C1C2CCC(O2)C1C(=O)NCCC1=CCCCC1` (configuration not stated), the result in assay [1], in assay [2], in assay [3] and in assay [4] was inactive.

For `O=C(NC(=S)Nc1ccccc1N1CCOCC1)c1cccc([N+](=O)[O-])c1`, the result in assay [1], in assay [2], in assay [3] and in assay [4] was inactive.

With `Cc1ccc(-n2cnnn2)c2cccnc12`, the result in assay [1], in assay [2], in assay [3] and in assay [4] was inactive.

For `O=C(NC(=S)Nc1nc2ccccc2s1)c1ccco1`, the activation in assay [1] is 183% (active). The potentiation in assay [2] was 31% (active); in assay [3], 172% (active). Further, the outcome in assay [4] was inactive.

In the case of `CNC(=O)c1nnsc1S(=O)c1ccc(Cl)cc1` (configuration not stated), the outcome in assay [1], in assay [2], in assay [3] and in assay [4] was inactive.

Consider `COC(=O)c1ccc(CSc2ncnc3sc(C)c(C)c23)o1`, for which the activation in assay [1] was 155% (active). For the same molecule, the potentiation in assay [2] was 24% (active); in assay [3] it was 163% (active). Besides, in assay [4], the result was inactive.

Regarding `O=C(COc1ccc(C(=S)N2CCC(Cc3ccccc3)CC2)cc1)N1CCOCC1`, the result in assay [1], in assay [2], in assay [3] and in assay [4] was inactive.

Take `CC1CCN(S(=O)(=O)c2cccc(C(=O)N3CCN(c4ccc(F)cc4)CC3)c2)CC1`: the result in assay [1], in assay [2], in assay [3] and in assay [4] was inactive.

As to `CCOc1ccc(NC(=O)CN(C)C(=O)C2CCN(c3ncnc4sc(C)c(C)c34)CC2)cc1OCC`, the result in assay [1], in assay [2], in assay [3] and in assay [4] was inactive.

For `CCC(=O)NNc1nc2c(Cl)cccc2s1`, the result in assay [1], in assay [2], in assay [3] and in assay [4] was inactive.

Regarding `O=C(NC(=S)N1CCN(C/C=C/c2ccccc2)CC1)c1c(F)cccc1F`, the activation in assay [1] was 139% (active). The potentiation in assay [2] was 28.5% (active). The result in assay [3] and in assay [4] was inactive.

With `CCc1ccc(C2c3[nH]c4ccccc4c3CCN2C(=O)CNC(N)=O)cc1` (configuration not stated), the outcome in assay [1] and in assay [4] was inactive. Moreover, the potentiation in assay [2] is 31% (active); in assay [3], 156% (active).

As for `CC(C)C(NC(=O)Nc1ccccc1)C(=O)Nc1cccc(S(=O)(=O)N(C)C)c1` (configuration not stated), in assay [1], the activation was 232% (active). Besides, the potentiation in assay [2] is 67.5% (active); in assay [3], 232% (active). In addition, the result in assay [4] was inactive.

Regarding `CNC(=O)c1cc(-c2ccc(Cl)cc2)n(-c2ccccc2)n1`, the outcome in assay [1], in assay [2], in assay [3] and in assay [4] was inactive.

Regarding `Cc1ccc(C)c(NS(=O)(=O)c2cc(C(=O)NCc3ccccn3)ccc2Cl)c1`, the result in assay [1], in assay [2], in assay [3] and in assay [4] was inactive.

Regarding `CN(C)CCCn1c(=O)n(C2CCCCC2)c(=O)c2c3c(sc21)CCCCC3`, in assay [1], the activation was 167% (active). The potentiation is 224% (active) in assay [2] and 154% (active) in assay [3]. Besides, the outcome in assay [4] was inactive.

On to `CCN(c1ccc(NS(=O)(=O)c2cc(Cl)ccc2Cl)cc1)C(C)C`, for which the outcome in assay [1], in assay [2], in assay [3] and in assay [4] was inactive.

In the case of `CCOC(=O)c1ccccc1NC(=O)CSc1nc2ccccc2n1CC(=O)N1CCCC1`, the outcome in assay [1], in assay [2], in assay [3] and in assay [4] was inactive.
